In PubChem BioAssay (Tox21):
Results filed as inconclusive are left out. Activity calls are given as the source filed them. Unless noted, the call rests on the fitted dose curve.

Assays:
[1] = Nuclear factor erythroid 2-related factor 2/antioxidant responsive element (Nrf2/ARE) small molecule agonists: qHTS cell viability counter screen in human keratinocytes (AID 1919968; active means well fitted curve in the direction sought with a large enough effect in the repeat runs; an effect the other way counts as inactive or inconclusive; further: nearly all actives have a fitted effect of over 55% in size)
Summary of the method: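 Stably transfected HaCaT (KeratinoSens), 1,500/well. Test agents in DMSO were applied for 23 h, 37 C/5% CO2. CellTiter-Fluor was incubated 1 h before the fluorescence read.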

[2] = Nuclear factor erythroid 2-related factor 2/antioxidant responsive element (Nrf2/ARE) small molecule agonists: luciferase reporter gene qHTS assay in human keratinocytes (AID 1919969); further: nearly all actives have a fitted effect of over 35% in size; further: potency means the concentration at half of the fitted maximal effect
[3] = target: Gonadotropin-releasing hormone receptor (Homo sapiens) (UniProt P30968); test: Human gonadotropin-releasing hormone receptor (GnRHR) small molecule agonists, calcium flux assay in GnRHR-HEK293 cells (AID 1920063); further: nearly all actives have a fitted effect of over 35% in size
Chain of Gonadotropin-releasing hormone receptor (Homo sapiens) (P30968 whole entry, looked up): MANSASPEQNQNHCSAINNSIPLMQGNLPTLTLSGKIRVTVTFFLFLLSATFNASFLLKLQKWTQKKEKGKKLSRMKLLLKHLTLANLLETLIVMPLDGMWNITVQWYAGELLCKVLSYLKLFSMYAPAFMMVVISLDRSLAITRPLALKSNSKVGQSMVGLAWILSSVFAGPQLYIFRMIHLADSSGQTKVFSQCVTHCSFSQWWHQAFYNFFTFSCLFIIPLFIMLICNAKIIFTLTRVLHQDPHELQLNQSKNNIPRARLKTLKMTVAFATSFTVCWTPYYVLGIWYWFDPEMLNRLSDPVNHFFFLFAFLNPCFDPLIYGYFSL
Summary of the method: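 Stable human GnRHR HEK293 line. 18 h plating, then calcium dye for 1 h at 37 C. Agonist-mode compound addition from DMSO stocks; fluorescence monitored 3 min.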

[4] = p53 small molecule agonists, cell-based qHTS assay with human liver microsomes (AID 1963577);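 further: p53 response element beta-lactamase reporter cells with liver microsomes plus NADPH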
Summary of the method: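 Steps: plate p53RE-bla cells, incubate 5 h at 37 C; add compound in DMSO; add microsomes (0.5 mg/mL final) and NADPH (0.5 mg/mL final); incubate 16 h at 37 C; add LiveBLAzer, 2 h RT; read fluorescence.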

[5] = p53 small molecule agonists, cell-based qHTS assay with human liver microsomes: qHTS cell viability counter screen (AID 1963579); further: nearly all actives have a fitted effect of over 45% in size
Summary of the method: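 After the 460/530 nm beta-lactamase read, CellTiter-Glo was added to the same wells and luminescence measured after 30 min at room temperature, giving viability of p53RE-bla cells treated 16 h with compounds plus microsomes and NADPH.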

[6] = p53 small molecule agonists, cell-based qHTS assay with rat liver microsomes: qHTS cell viability counter screen (AID 1963580); further: nearly all actives have a fitted effect of over 45% in size
Summary of the method: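 Rat liver microsome (0.5 mg/mL final) and NADPH (0.5 mg/mL final) co-incubation with compounds for 16 h at 37 C on HCT-116 p53RE-bla cells; cytotoxicity taken from intracellular ATP luminescence.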

[7] = p53 small molecule agonists, cell-based qHTS assay: qHTS cell viability counter screen (AID 1963581); further: nearly all actives have a fitted effect of over 45% in size
Summary of the method: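 qHTS counter screen: 16 h compound exposure at 37 C of p53RE-bla HCT-116 cells (4,000 per well, seeded 5 h prior), cell viability by ATP luminescence.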

[8] = p53 small molecule agonists, cell-based qHTS assay (AID 1963582; active means well fitted activation curve with a large enough effect in the signal ratio in the repeat runs, not every such curve was filed as active; the % refers to the signal ratio)
Summary of the method: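 Measured: fluorescence from cleaved LiveBLAzer substrate. System: p53RE-bla cells, 16 h compound treatment at 37 C, 2 h substrate step at room temperature.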

[9] = target: 5-hydroxytryptamine receptor 2A (Homo sapiens) (UniProt P28223); test: 5-hydroxytryptamine receptor 2A (HTR2A) small molecule agonists, cell-based qHTS assay (AID 1963587); further: nearly all actives have a fitted effect of over 30% in size
Chain of 5-hydroxytryptamine receptor 2A (Homo sapiens) (P28223 whole entry, looked up): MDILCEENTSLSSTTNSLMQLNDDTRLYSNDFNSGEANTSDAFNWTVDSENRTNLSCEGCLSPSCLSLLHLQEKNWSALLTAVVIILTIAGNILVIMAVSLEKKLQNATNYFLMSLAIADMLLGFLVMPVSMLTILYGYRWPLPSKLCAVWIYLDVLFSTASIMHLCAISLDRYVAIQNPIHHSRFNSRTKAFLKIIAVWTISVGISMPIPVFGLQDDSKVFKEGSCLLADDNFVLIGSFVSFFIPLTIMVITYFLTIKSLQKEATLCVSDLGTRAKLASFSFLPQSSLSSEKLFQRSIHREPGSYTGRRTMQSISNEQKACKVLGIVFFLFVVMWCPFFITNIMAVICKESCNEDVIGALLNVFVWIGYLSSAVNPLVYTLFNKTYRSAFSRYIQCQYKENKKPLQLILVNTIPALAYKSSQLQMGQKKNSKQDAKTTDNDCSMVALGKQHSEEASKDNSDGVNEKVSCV
Summary of the method: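 Kinetic calcium-flux fluorescence (2 min, 1 sec intervals) after compound addition in agonist mode. HTR2A-CHO cells were cultured 18 h, then dye-loaded 1 h at 37 C.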

[10] = target: Muscarinic acetylcholine receptor M1 (Homo sapiens) (UniProt P11229); test: Cholinergic receptor muscarinic 1 (CHRM1) small molecule antagonists, cell-based qHTS assay (AID 1963588); further: nearly all actives have a fitted effect of over 40% in size
Chain of Muscarinic acetylcholine receptor M1 (Homo sapiens) (P11229 whole entry, looked up): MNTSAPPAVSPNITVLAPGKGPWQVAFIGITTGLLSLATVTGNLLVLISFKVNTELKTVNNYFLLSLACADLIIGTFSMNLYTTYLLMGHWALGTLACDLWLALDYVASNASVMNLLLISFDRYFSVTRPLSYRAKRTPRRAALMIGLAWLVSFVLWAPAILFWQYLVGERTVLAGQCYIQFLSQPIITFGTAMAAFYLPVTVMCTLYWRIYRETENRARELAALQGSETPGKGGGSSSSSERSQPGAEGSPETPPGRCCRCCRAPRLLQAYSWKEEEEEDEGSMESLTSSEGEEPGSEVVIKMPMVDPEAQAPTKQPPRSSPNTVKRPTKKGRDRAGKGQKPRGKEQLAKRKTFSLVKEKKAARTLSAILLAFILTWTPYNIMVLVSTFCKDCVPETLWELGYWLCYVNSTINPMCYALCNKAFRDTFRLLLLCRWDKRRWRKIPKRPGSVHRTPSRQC
Summary of the method: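 Compounds were tested at 15 concentrations in three independent runs. Dye-loaded CHRM1-CHO cells were exposed 5 min at room temperature before stimulation by acetylcholine added at 50nM. Intracellular calcium was read kinetically on FDSS for 3 min.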

[11] = target: Muscarinic acetylcholine receptor M1 (Homo sapiens) (UniProt P11229); test: Cholinergic receptor muscarinic 1 (CHRM1) small molecule agonists, cell-based qHTS assay (AID 1963589); further: nearly all actives have a fitted effect of over 35% in size
Summary of the method: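 Kinetic fluorescence (1 s intervals) of calcium-sensitive dye in human M1 CHO cells after compound addition; cells pre-incubated 18 h at 37 C/5% CO2 and dye-loaded 1 h.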

[12] = target: Beta-2 adrenergic receptor (Homo sapiens) (UniProt P07550); test: Adrenergic beta2 receptor (ADRB2) small molecule antagonists, cell-based qHTS assay (AID 1963592); further: series mostly up to about 92 µM; nearly all actives have a fitted effect of over 50% in size
Chain of Beta-2 adrenergic receptor (Homo sapiens) (P07550 whole entry, looked up): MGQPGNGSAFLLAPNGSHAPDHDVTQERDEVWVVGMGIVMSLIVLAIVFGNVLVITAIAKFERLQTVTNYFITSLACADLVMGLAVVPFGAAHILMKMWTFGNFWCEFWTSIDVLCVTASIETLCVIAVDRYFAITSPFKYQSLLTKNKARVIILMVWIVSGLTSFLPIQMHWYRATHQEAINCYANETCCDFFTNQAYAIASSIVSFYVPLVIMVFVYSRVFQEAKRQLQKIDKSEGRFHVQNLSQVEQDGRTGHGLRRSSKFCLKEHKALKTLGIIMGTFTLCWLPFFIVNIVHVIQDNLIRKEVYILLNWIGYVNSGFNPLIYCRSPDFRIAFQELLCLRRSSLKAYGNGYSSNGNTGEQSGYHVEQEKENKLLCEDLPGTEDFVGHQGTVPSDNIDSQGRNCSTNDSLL
Summary of the method: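 Assay format: CHO-ADRB2 cells, 18-20hr seeding at 37C/5% CO2, then compound plus 1nM isoproterenol agonist mix for 0.5hr RT. Homogeneous time-resolved fluorescence cAMP detection after 1hr, expressed as 665/615 nm ratio.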

[13] = target: D(2) dopamine receptor (Homo sapiens) (UniProt P14416); test: Dopamine D2 receptor (DRD2) small molecule agonists, cell-based qHTS assay (AID 1963594); further: nearly all actives have a fitted effect of over 35% in size
Chain of D(2) dopamine receptor (Homo sapiens) (P14416 whole entry, looked up): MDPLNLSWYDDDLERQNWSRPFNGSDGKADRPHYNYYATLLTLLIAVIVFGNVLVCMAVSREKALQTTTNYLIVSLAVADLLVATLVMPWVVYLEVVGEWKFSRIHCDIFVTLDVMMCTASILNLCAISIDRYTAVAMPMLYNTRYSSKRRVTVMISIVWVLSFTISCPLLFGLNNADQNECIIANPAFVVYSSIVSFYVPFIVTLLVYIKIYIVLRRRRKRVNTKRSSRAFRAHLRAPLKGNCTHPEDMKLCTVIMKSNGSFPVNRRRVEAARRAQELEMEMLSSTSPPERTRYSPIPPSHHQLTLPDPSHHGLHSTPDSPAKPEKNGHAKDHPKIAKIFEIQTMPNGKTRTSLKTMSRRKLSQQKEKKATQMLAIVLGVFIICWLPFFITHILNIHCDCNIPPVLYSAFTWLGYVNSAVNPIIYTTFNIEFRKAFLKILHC
Summary of the method: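 cAMP accumulation in DRD2-HEK293 cells measured by HTRF after 1 h detection; compounds added 10 min before NKH477 (200nM […]) forskolin-analogue stimulation, 30 min at room temperature, with Ro20-1724 present at 0.1 mM final.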

[14] = G protein-coupled receptor (GPCR) small molecule agonists, calcium flux assay: HEK293 wild type cell line counter screen (AID 1920065)
Summary of the method: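 Following 18 h incubation at 37 C/5% CO2, plates got calcium dye for 1 h; compounds, ATP or DMSO were then pinned in and fluorescence followed kinetically (480/540 nm).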

[15] = p53 small molecule agonists, cell-based qHTS assay with rat liver microsomes (AID 1963578)
Summary of the method: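 Metabolic activation is supplied by rat liver microsomes with NADPH (each 0.5 mg/mL final). p53RE-bla cells incubate with compound 16 h at 37 C; reporter activity is measured by LiveBLAzer fluorescence.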

[16] = cAMP Responsive Elements (CRE) small molecule agonists, cell-based qHTS assay (AID 1963590)
Summary of the method: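 Test agents in DMSO were incubated 3 h at 37 C/5% CO2 with CRE-bla HEK 293T cells seeded 18 h earlier; LiveBLAzer B/G FRET substrate was added and read after 2 h at room temperature.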

[17] = target: D(2) dopamine receptor (Homo sapiens) (UniProt P14416); test: Dopamine D2 receptor (DRD2) small molecule antagonists, cell-based qHTS assay (AID 1963595; active means well fitted inhibition curve with a large enough effect in the signal ratio in the repeat runs, with a control signal flat; the % refers to the signal ratio; further: potency means the concentration at half of the fitted maximal effect)
Summary of the method: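 In this cell-based antagonist screen, compounds act for 10 min at room temperature before a 30 min challenge with 12 nM quinpirole and 200 nM NKH477. cAMP is quantified by HTRF competition in DRD2-HEK293 cells containing 0.1 mM Ro20-1724.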

[18] = target: 5-hydroxytryptamine receptor 2A (Homo sapiens) (UniProt P28223); test: 5-hydroxytryptamine receptor 2A (HTR2A) small molecule antagonists, cell-based qHTS assay (AID 1963586); further: nearly all actives have a fitted effect of over 45% in size; further: potency means the concentration at half of the fitted maximal effect
Summary of the method: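 CHO cells stably expressing human HTR2A were plated for 18 h at 37 C, then loaded with calcium dye for 1 h. Compounds were preincubated 5 min at room temperature before DOI (4 nM solution) was added. Kinetic fluorescence was read for 3 min.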

[19] = cAMP Responsive Elements (CRE) small molecule antagonists, cell-based qHTS assay (AID 1963591; active means well fitted inhibition curve with a large enough effect in the signal ratio in the repeat runs, not every such curve was filed as active; the % refers to the signal ratio)
Summary of the method: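 Reporter line CRE-bla HEK 293T in dialyzed-FBS DMEM; cells preincubated 18 h, treated 3 h with compound plus NKH477 (0.25 uM final); LiveBLAzer FRET, 2 h RT.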

[20] = target: KiSS-1 receptor (Homo sapiens) (UniProt Q969F8); test: Human kisspeptin (KISS1R) small molecule agonists, calcium flux assay in KISS1R-HEK293 cells (AID 1920064; active means well fitted curve in the direction sought with a large enough effect in the repeat runs; an effect the other way counts as inactive or inconclusive)
Chain of KiSS-1 receptor (Homo sapiens) (Q969F8 whole entry, looked up): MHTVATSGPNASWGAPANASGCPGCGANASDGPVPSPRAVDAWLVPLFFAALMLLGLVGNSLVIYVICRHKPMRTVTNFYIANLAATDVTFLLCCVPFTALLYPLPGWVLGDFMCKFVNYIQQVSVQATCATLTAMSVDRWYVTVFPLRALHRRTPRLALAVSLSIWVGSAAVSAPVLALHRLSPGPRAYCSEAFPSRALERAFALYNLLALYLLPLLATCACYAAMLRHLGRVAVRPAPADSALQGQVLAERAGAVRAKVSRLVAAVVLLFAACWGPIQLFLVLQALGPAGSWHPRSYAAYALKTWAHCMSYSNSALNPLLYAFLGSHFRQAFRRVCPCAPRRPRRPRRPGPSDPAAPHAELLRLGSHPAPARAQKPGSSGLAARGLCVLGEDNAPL
Summary of the method: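 After overnight (18 h) culture at 37 C/5% CO2, human KISS1R-HEK293 cells received calcium dye for 1 h, then test compound; emission at 540 nm (excitation 480 nm) was tracked for 3 min.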
On the % scale 0 is the no-effect control and ±100 the full control effect.

CCCCN1CCCC1C(=O)Nc1c(C)cc(C)cc1C (centres undefined)
inactive: Potency [1] | Potency [2] | Potency [3] | Potency [4] | Potency [5] | Potency [6] | Potency [7] | Potency [8] | Potency [9] | Potency [10] | Potency [11] | Potency [12] | Potency [13]

O=C(CCCN1CCC(O)(c2ccc(Br)cc2)CC1)c1ccc(F)cc1
inactive: Potency [1] | Potency [2] | Potency [3] | outcome [14] | Potency [4] | Potency [15] | Potency [6] | Potency [7] | Potency [11] | Potency [16] | Potency [13]
active: Potency [17] 0.188 µM

Cc1cccn2c(=O)c(-c3nnn[nH]3)cnc12
inactive: activity change, negative = cytotoxicity [1] 0.925% [at 19 µM] | activity, positive = activation [2] -2.87% [at 19 µM] | activity change [3] -0.454% [at 11.8 µM, active compounds read high] | activation [14] -0.181% [at 11.8 µM] | activation [4] 6.61% [at 13.5 µM] | activity change, negative = cytotoxicity [5] -18.5% [at 13.5 µM] | activity change, negative = cytotoxicity [6] -1.1% [at 13.5 µM] | activity change, negative = cytotoxicity [7] -1.22% [at 13.5 µM] | activation [8] 1.33% [at 13.5 µM] | activity, negative = inhibition [18] 5.08% [at 12.7 µM] | activation [9] 1.65% [at 15.9 µM] | activity, negative = inhibition [10] -2.73% [at 12.6 µM] | activation [11] -0.574% [at 15.8 µM] | activity change, negative = inhibition [19] 5.45% [at 18.9 µM] | activity change, negative = inhibition [12] 1.4% [at 19 µM] | activation [13] 2.69% [at 19 µM] | activity change, negative = inhibition [17] -1.25% [at 18.9 µM]

CCCCCCCCSCc1cc(C)c(O)c(CSCCCCCCCC)c1
active: Potency [2] 61.1 µM
inactive: Potency [1] | Potency [3] | outcome [14] | Potency [4] | Potency [5] | Potency [6] | Potency [18] | Potency [9] | Potency [10] | Potency [11] | Potency [19] | Potency [12] | Potency [13] | Potency [17]

C=CCOc1nc(OCC=C)nc(OCC=C)n1
inactive: Potency [1] | Potency [2] | Potency [3] | Potency [4] | Potency [15] | Potency [6] | Potency [7] | Potency [8] | Potency [18] | Potency [9] | Potency [10] | Potency [11] | Potency [19] | Potency [12] | Potency [13] | Potency [17]

CCCCC
inactive: Potency [1] | Potency [2] | outcome [20] | outcome [14] | Potency [4] | Potency [15] | Potency [5] | Potency [6] | Potency [7] | Potency [8] | Potency [18] | Potency [9] | Potency [10] | Potency [11] | Potency [16] | Potency [19] | Potency [12] | Potency [13] | Potency [17]

c1ccc(-c2nn[nH]n2)cc1
inactive: Potency [1] | Potency [2] | outcome [20] | outcome [14] | Potency [4] | Potency [15] | Potency [5] | Potency [6] | Potency [7] | Potency [8] | Potency [18] | Potency [9] | Potency [10] | Potency [11] | Potency [16] | Potency [19] | Potency [12] | Potency [13]

CN(C)C(=O)Nc1ccc(Oc2ccc(Cl)cc2)cc1
inactive: Potency [1] | Potency [2] | Potency [3] | outcome [14] | Potency [15] | Potency [5] | Potency [6] | Potency [7] | Potency [18] | Potency [9] | Potency [10] | Potency [11] | Potency [16] | Potency [19] | Potency [12] | Potency [13] | Potency [17]

O=C(OCC1CO1)C1CCCCC1C(=O)OCC1CO1 (centres undefined)
active: Potency [2] 68.7 µM
inactive: Potency [1] | Potency [3] | Potency [4] | Potency [15] | Potency [5] | Potency [6] | Potency [7] | Potency [18] | Potency [9] | Potency [10] | Potency [11] | Potency [12] | Potency [13] | Potency [17]

COC(=O)CC#N
inactive: Potency [1] | Potency [2] | Potency [3] | Potency [4] | Potency [5] | Potency [6] | Potency [7] | Potency [8] | Potency [18] | Potency [10] | Potency [11] | Potency [16] | Potency [19] | Potency [12] | Potency [13] | Potency [17]

COC(=O)C1=C(C)NC(C)=C(C(=O)OCCN2CCN(C(c3ccccc3)c3ccccc3)CC2)C1c1cccc([N+](=O)[O-])c1 (centres undefined)
inactive: Potency [1] | Potency [2] | Potency [3] | outcome [14] | Potency [4] | Potency [15] | Potency [6] | Potency [7] | Potency [9] | Potency [10] | Potency [11] | Potency [19] | Potency [12] | Potency [17]
active: Potency [18] 8.18 µM

O=C1C=CCCC1
inactive: Potency [1] | Potency [2] | Potency [3] | outcome [14] | Potency [15] | Potency [5] | Potency [6] | Potency [8] | Potency [18] | Potency [9] | Potency [10] | Potency [11] | Potency [16] | Potency [12] | Potency [13] | Potency [17]

C[Si]1(C)O[Si](C)(C)O[Si](C)(C)O1
inactive: Potency [1] | Potency [2] | outcome [20] | outcome [14] | Potency [4] | Potency [15] | Potency [5] | Potency [6] | Potency [7] | Potency [8] | Potency [18] | Potency [9] | Potency [10] | Potency [11] | Potency [16] | Potency [19] | Potency [12] | Potency [13] | Potency [17]

COc1ccc(OC)c(NC(=O)CC(C)=O)c1
inactive: Potency [1] | Potency [2] | outcome [20] | outcome [14] | Potency [4] | Potency [15] | Potency [5] | Potency [6] | Potency [7] | Potency [8] | Potency [18] | Potency [9] | Potency [10] | Potency [11] | Potency [16] | Potency [12] | Potency [17]

CC(=O)[C@@]1(O)CC[C@H]2[C@@H]3C[C@H](C)C4=CC(=O)CC[C@]4(C)[C@H]3CC[C@@]21C
inactive: Potency [1] | Potency [2] | Potency [3] | outcome [14] | Potency [15] | Potency [6] | Potency [7] | Potency [8] | Potency [12] | Potency [13] | Potency [17]

CCCCCCOC(=O)C(C)C
inactive: Potency [1] | Potency [2] | outcome [20] | outcome [14] | Potency [4] | Potency [15] | Potency [5] | Potency [6] | Potency [7] | Potency [8] | Potency [18] | Potency [9] | Potency [10] | Potency [11] | Potency [16] | Potency [12] | Potency [13] | Potency [17]
